The structures appear in SMILES notation. Results filed as inconclusive are left out. Where a call stands in place of a potency, no number is given. The source made the active and inactive calls. Calls come from the whole dose curve; as a rule, active = well fitted cell-killing curve with a large enough effect in the repeat runs; inconclusive = weak or mixed curves, or effect the other way; inactive = no such curve, though single readings can be large or run the other way.
Potency is the fitted concentration of half-maximal effect.

This experiment in a line: qHTS assay to identify small molecule antagonists of the peroxisome proliferator-activated receptor gamma (PPARg) signaling pathway - cell viability counter screen (AID 743194). Note: nearly all actives have a fitted effect of over 55% in size. The conditions noted are these: PPARg-bla HEK293H viability, CellTiter-Glo luminescence, 17 h, co-treated with 50 nM rosiglitazone; series mostly up to 62.6 µM. The source says: U.S. Tox21 Program National Center for Advancing Translational Sciences [NCATS] NIH Chemical Genomics Center [NCGC] U.S. Environmental Protection Agency [EPA] National Institutes of Environmental Health Sciences [NIEHS] National Toxicology Program [NTP] U.S. Food and Drug Administration [FDA] Tox21 Assay Overview: The peroxisome proliferator-activated receptors (PPARs) are lipid-activated transcription factors of the nuclear receptor superfamily with three distinct subtypes namely PPAR alpha, PPAR delta (also called PPAR beta) and PPAR gamma (PPARg). All these subtypes heterodimerize with Retinoid X receptor (RXR) and these heterodimers regulate transcription of various genes. PPAR-gamma receptor (glitazone receptor) is involved in the regulation of glucose and lipid metabolism. To identify the compounds that activate PPAR-gamma signaling, GeneBLAzer PPAR gamma UAS-bla HEK293H cell line (Invitrogen, Carlsbad, CA, USA) containing a beta-lactamase reporter gene under the control of an Upstream Activator Sequence (UAS) was used to screen the Tox21 compound library. The cytotoxicity of the Tox21 compound library against the PPARg-bla cell line was tested in parallel by measuring the cell viability using CellTiter-Glo assay in the same wells.
Tox21 Assay Protocol Summary: PPARg-bla cells were dispensed at 3000 cells/5uL/well in 1536-well black wall/clear bottom plates using a Multidrop Combi (Thermo Fisher Scientific, Waltham, MA) dispenser. After the assay plates were incubated at 37 C and 5% CO2 for 5 h, 23 nL of compounds dissolved in DMSO, positive controls or DMSO only was transferred to the assay plate by a Pintool station (Kalypsys, San Diego, CA), followed by addition of 1ul Rosiglitazone (50 nM, final concentration in the wells). The assay plates were incubated at 37 C for 17 h, and then 1 uL of LiveBLAzerTM B/G FRET substrate was added using a Bioraptr Flying Reagent Dispenser (FRD) workstation (Beckman Coulter, Indianapolis, IN, USA). The assay plates were incubated at room temperature for 1 h and fluorescence intensity was measured by an Envision plate reader (PerkinElmer, Shelton, CT). For cell viability readout that measures cytotoxicity, 4 ul/well of CellTiter-Glo reagent was added into the assay plates using a Flying Reagent Dispenser. After 30 min incubation at room temperature, the luminescence intensity in the plates was measured using a ViewLux plate reader (PerkinElmer).
On the technique in general: qHTS replaces the single test concentration by a dilution series.
Regarding `COc1ccc(-c2ccc3cc(C(=O)O)ccc3c2)cc1C12CC3CC(CC(C3)C1)C2`, the Potency was 23.7 µM (active).

`CC(C)(C)c1ccc(C(=O)O)cc1`: the Potency result was “inactive”.

In the case of `CC(C)c1ccc2c(c1)CC[C@H]1[C@](C)(CN)CCC[C@]21C`, the Potency was 11 µM (active).

For the molecule `Oc1ccc(C2(c3ccc(O)cc3)CC3CC2C2CCCC32)cc1` (stereo not given), the Potency was 26.5 µM (active).

Consider `O=C(OCC1CO1)C1CCCCC1C(=O)OCC1CO1` (stereo not given), for which the Potency result was “inactive”.

Turning to `CCCCCCCCCCCCCC[P+](CCCC)(CCCC)CCCC` (tested in a mixture with another compound), the Potency is 0.277 µM (active).

For `Cc1oc(-c2ccccc2)nc1CCC(=O)c1ccc(CC2SC(=O)NC2=O)cc1` (stereo not given), the Potency result is “inactive”.

As to `O=C1C=CC(=O)N1`, the Potency was 25.2 µM (active).

In the case of `O=C1C=CC(=O)N1c1ccc(Cc2ccc(N3C(=O)C=CC3=O)cc2)cc1`, the Potency is 13.8 µM (active).

Regarding `CNCc1cc(F)ccc1Oc1ccc(Cl)c(Cl)c1`, the Potency result is “inactive”.

For `CCN(C(=O)N(CC)c1ccccc1)c1ccccc1`, the Potency result is “inactive”.

For the molecule `NC(=O)C1(N2CCCCC2)CCN(CCCN2c3ccccc3CCc3ccc(Cl)cc32)CC1`, the Potency was 29.8 µM (active).

As for `CCCCCCOC(=O)c1ccc(O)cc1`, the Potency entry is “inactive”.

Consider `CC1(C)CCC(C)(C)c2cc(C(=O)Nc3ccc(C(=O)O)cc3)ccc21`, for which the Potency result was “inactive”.

With `C[C@@H](NCCCc1cccc(C(F)(F)F)c1)c1cccc2ccccc12`, the Potency is 26.6 µM (active).

For `Cc1onc(-c2ccccc2Cl)c1C(=O)N[C@@H]1C(=O)N2[C@@H]1SC(C)(C)[C@@H]2C(=O)O`, the Potency result was “inactive”.

As for `CCCCCCCCCCCC[N+](C)(C)CCCCCCCCCCCC`, the Potency is 27.5 µM (active).

`CCOC(=O)O[C@H](C)OC(=O)c1ccc2c(c1)cc(C(=O)NC1CCN(C(C)C)CC1)n2Cc1cc(-c2ccc(Cl)s2)on1`: the Potency was 10.2 µM (active).

Consider `Cc1[nH]cnc1C[C@H]1CCc2c(C)c3ccccc3n2C1=O`, for which the Potency was 19 µM (active).

In the case of `Cc1c(C)c2c(c(C)c1O)CCC(C)(COc1ccc(CC3SC(=O)NC3=O)cc1)O2` (stereo not given), the Potency entry is “inactive”.

`CN1CCC(Nc2ncc3ncnc(Nc4ccc(F)c(Cl)c4)c3n2)CC1`: the Potency result is “inactive”.

For `CC(NN)c1ccccc1` (stereo not given), the Potency result was “inactive”.

In the case of `Cc1cc(N)c(S(=O)(=O)O)cc1Cl`, the Potency result was “inactive”.

As to `CC[C@H]1O[C@]2(CC[C@@H]1C)C[C@@H]1C[C@@H](C/C=C(\C)C[C@@H](C)/C=C/C=C3\CO[C@@H]4[C@H](O)C(C)=C[C@@H](C(=O)O1)[C@]34O)O2`, the Potency was 19.3 µM (active).

As for `CSc1ccc(/C=C2/C(C)=C(CC(=O)O)c3cc(F)ccc32)cc1`, the Potency result was “inactive”.

Regarding `O=C(Nc1ccc(Oc2ccc(Cl)cc2)c(Cl)c1)c1cc(I)cc(I)c1O`, the Potency is 5.31 µM (active).

For `CN(C)[C@@H]1C(=O)C(C(N)=O)=C(O)[C@@]2(O)C(=O)C3=C(O)c4c(O)cccc4C[C@H]3C[C@@H]12`, the Potency entry was “inactive”.

As to `C=CC(=O)OCC(CO)(COCC(COC(=O)C=C)(COC(=O)C=C)COC(=O)C=C)COC(=O)C=C`, the Potency is 3.05 µM (active).

Turning to `CC/C(=C(\c1ccc(O)cc1)c1ccc(OCCN(C)C)cc1)c1ccccc1`, the Potency was 17.4 µM (active).

With `Cc1c(C)c2c(c(C)c1OC(=O)CCC(=O)O)CC[C@@](C)(CCC[C@H](C)CCC[C@H](C)CCCC(C)C)O2`, the Potency result is “inactive”.

Consider `CCCCCCCCCCCCc1ccc(O)cc1`, for which the Potency is 19.5 µM (active).

`Nc1c2ccccc2nc2ccccc12`: the Potency entry is “inactive”.

For the molecule `CCCCCCCC[P+](CCCCCCCC)(CCCCCCCC)CCCCCCCC`, the Potency is 4.34 µM (active).

With `CCCCCCCCCCn1cc[n+](CCCCCCCCCC)c1C`, the Potency was 6.93 µM (active).

With `NNc1nc(-c2ccc(N)cc2)cs1`, the Potency result is “inactive”.

As for `CC(C)CCCCCCCCCCCCCCC(=O)O`, the Potency entry is “inactive”.

On to `C/C=C1/C(=O)C[C@H]2[C@@H]3CCC4=CC(=O)CC[C@]4(C)[C@H]3CC[C@]12C`, for which the Potency result is “inactive”.

On to `O=C(c1ccc(F)cc1)C1CCN(CCn2c(=O)[nH]c3ccccc3c2=O)CC1`, for which the Potency result is “inactive”.

For `CS(=O)(=O)CCNCc1ccc(-c2ccc3ncnc(Nc4ccc(OCc5cccc(F)c5)c(Cl)c4)c3c2)o1`, the Potency is 15 µM (active).

Consider `CN(C)C(=O)C1(N2CCCCC2)CCN(CC[C@@]2(c3ccc(Cl)c(Cl)c3)CN(C(=O)c3ccccc3)CCO2)CC1`, for which the Potency is 16.2 µM (active).

(Values after PubChem BioAssay (Tox21).)
